In the supplement of paper PMC10941209:
Unmarked numbers belong to inactive results.

system: Toxoplasma gondii RH 2F1 tachyzoites (intracellular in HFF); assay: parasite survival relative to DMSO control; higher = less antiparasitic activity, active = 20 or less; conditions: 1 µM; 72 h
Method: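 Primary single-dose screen of the MMV Pandemic Response Box at 1 uM against T. gondii RH-2F1 (beta-galactosidase) tachyzoites in HFF cells, 72 h at 37 C. Parasite growth read by CPRG absorbance at 570 nm and normalised to DMSO-treated infected controls (% survival); pyrimethamine was the reference drug. The paper calls at least 80% inhibition a hit.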

SMILES | parasite survival
NC(=O)c1cnc2ccc(S(=O)(=O)c3ccccc3)cc2c1Nc1ccc(O)cc1 | 43%
O=C(c1nc2c(C(F)(F)F)cc(C3CC3)cn2c1Cl)N1CCN([C@H]2CC[C@H](O)CC2)C(=O)C1 | 21.1%
Cc1ccc(S(=O)(=O)Nc2cccc3cccnc23)cc1 | 4.22% (active)
O=C(O)c1sccc1S(=O)(=O)n1ccc2cc(Br)ccc21 | 66.8%
CC(N)C12CC3CC(CC(C3)C1)C2 (stereo not given) | 78.3%
CCc1cc(O)c(Oc2ccc(C(N)=O)cc2F)cc1F | 71.5%
CS(=O)(=O)c1ccc(Oc2ccc(Cl)cc2)cc1 | 54.5%
CCc1nc2ccccn2c1C(=O)NCc1ccccc1 | 79.5%
Nc1nc2c(ncn2COC(CO)CO)c(=O)[nH]1 | 80%
Nc1cccc(-c2nc(N)nc(NC3Cc4ccccc4C3)n2)c1 | 42.3%
CC(C)Cn1c(=O)n(C)c(=O)c2c(-c3cncn3C)n(Cc3cccc4ccccc34)nc21 | 68.5%
COC(=O)Nc1nc2c(C)cccc2[nH]1 | 36.4%
CC1=C(/C=C/C(C)=C/C=C/C(C)=C/C(=O)Nc2ccc(O)cc2)C(C)(C)CCC1 | 35.7%
O=[N+]([O-])c1cn(Cc2nc(O)nc(O)c2Br)cn1 | 58.1%
CC(C)N(c1cc(-c2ccccc2)sc1C(=O)O)C(=O)[C@H]1CC[C@H](C)CC1 | 65%
FC(F)(F)c1cc(C(F)(F)F)c2ccc3nc(-c4nnco4)cn3c2n1 | 77.8%
O=S(=O)(Nc1ccc(-n2cccc2)cc1)c1ccc(Cl)c(Cl)c1 | 58.1%
CCOc1noc2cc(OCCC3CCN(c4ccc(C)nn4)CC3)ccc12 | 45%
CC(C)Oc1ccc(-n2cnc3cc(/C=C\c4ccc(C(C)(C)O)cc4)ccc32)cc1 | 31.7%
Nc1nc2c(ncn2COCCO)c(=O)[nH]1 | 67.4%

SMILES | parasite survival
CCOC(=O)Nc1cc(NC(C)CC(C)CN(CC)CC)c2nc(-c3ccccc3)c(-c3ccccc3)nc2n1 (stereo not given) | 7.01% (active)
CCCCCCCCC(CP(=O)(O)C(C)N)C(=O)O (stereo not given) | 62.7%
N[C@@H]1CN(c2c(F)cc3c(=O)c(C(=O)O)cn([C@@H]4C[C@@H]4F)c3c2Cl)CC12CC2 | 51.8%
Nc1nc(O)c2ncn([C@@H]3O[C@H](CO)[C@@H](O)[C@H]3F)c2n1 | 75.9%
CC(C)C(=O)N[C@H]1[C@H]([C@H](O)[C@H](O)CO)OC(C(=O)O)=C[C@@H]1N=[N+]=[N-] | 72.6%
Fc1ccc(-n2cc(Cn3c(-c4cccc(F)c4)nc4ccccc43)nn2)cc1 | 50.1%
C=CCc1cc(Cc2cnc(N)nc2N)cc(OC)c1O | 29.8%
CCOC(=O)N[C@@H]1CC[C@@H]2[C@@H](C1)C[C@H]1C(=O)O[C@H](C)[C@H]1[C@H]2/C=C/c1ccc(-c2cccc(F)c2)cn1 | 23%
Nc1cnn(C2OC(CO)C(O)C2O)c(=O)n1 (stereo not given) | 76.2%
O=C(NCc1ccccc1Cl)c1cnc2ccccc2n1 | 45.6%
CCCC(=O)OCCc1ccccc1 | 57%
CN(C)CCCNC(=O)c1ccc(-c2cc(O)c3ncccc3c2)cc1 | 81.2%
CCc1cc(Nc2cc(=O)n(CCN3CCN(C(=O)c4ccccc4)CC3)c(=O)[nH]2)ccc1C | 26%
O=C(c1ccc(F)cc1)N1CCN2C(=O)c3ccccc3C12c1ccccc1 (stereo not given) | 64.9%
CC(=O)N1CCN(c2ccc(OCC3COC(Cn4ccnc4)(c4ccc(Cl)cc4Cl)O3)cc2)CC1 (stereo not given) | 58.4%
Nc1nc(-c2ccccc2)nc2c1ncn2[C@@H]1O[C@H](COS(=O)(=O)NC(=O)c2ccccc2O)[C@@H](O)[C@H]1O | 60.7%
CCOC(=O)/C=C/[C@H](C[C@@H]1CCNC1=O)NC(=O)[C@H](CC)n1cccc(NC(=O)c2cc(C)on2)c1=O | 63.3%
OCCC#Cc1nc(-c2ccc(F)cc2)c(-c2ccncc2)n1CCCc1ccccc1 | 9.3% (active)
O=S(=O)(Nc1cccc2cccnc12)c1ccccc1 | 24.5%
CCC(C)(C)c1ccc(CC(C)CN2C[C@@H](C)O[C@@H](C)C2)cc1 (stereo not given in full) | 35.1%
